# Many of the other results were omitted from the sample, so the strongest signals are more common in it than they were.
# Experiments:
# Test in all cases: glycan array binding signal (z-score within array); higher = stronger binding
# Details in all cases: glycan notation: IUPAC condensed, linker removed
# Kdn(a2-3)Gal(b1-3)GalNAc = molecular target: Kdn(a2-3)Gal(b1-3)GalNAc
# Summary of the method: (§1)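 The binding signal is a Z-score computed within each array and averaged over linkers. Arrays of the same protein sequence at different concentrations or buffers were also averaged together. Data originate from 3228 arrays in the Consortium for Functional Glycomics database, kept only where the protein sequence was available.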
# [1] = molecular target: Man(a1-2)Man(a1-6)[Man(a1-3)]Man(a1-6)[Man(a1-2)Man(a1-2)Man(a1-3)]Man(b1-4)GlcNAc(b1-4)GlcNAc
# Summary of the method: as §1
# [2] = molecular target: Neu5Ac(a2-3)Gal(b1-3)GalNAc6S
# Summary of the method: as §1
# [3] = molecular target: Neu5Ac(a2-3)Gal(b1-3)GlcNAc(b1-3)GalNAc
# Summary of the method: as §1
# [4] = molecular target: Neu5Ac(a2-3)Gal(b1-4)GlcNAc(b1-2)Man(a1-3)[GlcNAc(b1-4)][Neu5Ac(a2-3)Gal(b1-4)GlcNAc(b1-2)Man(a1-6)]Man(b1-4)GlcNAc(b1-4)GlcNAc
# Summary of the method: as §1
# [5] = molecular target: Neu5Ac(a2-3)Gal(b1-4)GlcNAc(b1-2)[Neu5Ac(a2-3)Gal(b1-4)GlcNAc(b1-6)]Man(a1-6)[Neu5Ac(a2-3)Gal(b1-4)GlcNAc(b1-2)Man(a1-3)][GlcNAc(b1-4)]Man(b1-4)GlcNAc(b1-4)GlcNAc
# Summary of the method: as §1
# [6] = molecular target: Neu5Ac(a2-3)Gal(b1-4)GlcNAc(b1-3)Gal(b1-3)GlcNAc
# Summary of the method: as §1
# [7] = molecular target: Neu5Ac(a2-3)[GalNAc(b1-4)]Gal(b1-4)GlcNAc(b1-3)GalNAc
# Summary of the method: as §1
# [8] = molecular target: Neu5Ac(a2-6)Gal(b1-4)GlcNAc(b1-2)Man(a1-3)[GlcNAc(b1-2)Man(a1-6)]Man(b1-4)GlcNAc(b1-4)GlcNAc
# Summary of the method: as §1
# [9] = molecular target: Neu5Ac(a2-6)Gal(b1-4)GlcNAc(b1-2)Man(a1-3)[Neu5Ac(a2-6)Gal(b1-4)GlcNAc(b1-2)Man(a1-6)]Man(b1-4)GlcNAc(b1-4)[Fuc(a1-6)]GlcNAc
# Summary of the method: as §1
# Neu5Ac(a2-6)GalNAc = molecular target: Neu5Ac(a2-6)GalNAc
# Summary of the method: as §1
# [10] = molecular target: Neu5Ac(a2-8)Neu5Ac(a2-3)Gal(b1-4)Glc
# Summary of the method: as §1
# Neu5Gc(a2-3)Gal(b1-4)Glc = molecular target: Neu5Gc(a2-3)Gal(b1-4)Glc
# Summary of the method: as §1
# [11] = molecular target: Fuc(a1-2)Gal(b1-3)GalNAc(b1-3)Gal(a1-4)Gal(b1-4)Glc
# Summary of the method: as §1
# [12] = molecular target: Fuc(a1-2)[GalNAc(a1-4)]Gal(b1-4)GlcNAc
# Summary of the method: as §1
# [13] = molecular target: Fuc(a1-3)[Gal(b1-4)]GlcNAc(b1-4)Gal(b1-4)[Fuc(a1-3)]GlcNAc
# Summary of the method: as §1
# [14] = molecular target: Fuc(a1-3)[Gal3S(b1-4)]GlcNAc
# Summary of the method: as §1
# Gal(b1-3)GlcNAc = molecular target: Gal(b1-3)GlcNAc
# Summary of the method: as §1
# [15] = molecular target: Gal(b1-4)GlcNAc(b1-3)Gal(b1-4)GlcNAc(b1-3)Gal(b1-4)GlcNAc
# Summary of the method: as §1
# Gal3S(b1-4)Glc6S = molecular target: Gal3S(b1-4)Glc6S
# Summary of the method: as §1
# Gal3S6S(b1-4)GlcNAc6S = molecular target: Gal3S6S(b1-4)GlcNAc6S
# Summary of the method: as §1
# Gal6S(b1-4)Glc = molecular target: Gal6S(b1-4)Glc
# Summary of the method: as §1
# Gal6S(b1-4)Glc6S = molecular target: Gal6S(b1-4)Glc6S
# Summary of the method: as §1
# GalNAc(a1-3)GalNAc = molecular target: GalNAc(a1-3)GalNAc
# Summary of the method: as §1
# Glc(a1-6)Glc(a1-6)Glc = molecular target: Glc(a1-6)Glc(a1-6)Glc
# Summary of the method: as §1
# [16] = molecular target: GlcNAc(b1-4)GlcNAc(b1-4)GlcNAc(b1-4)GlcNAc(b1-4)GlcNAc
# Summary of the method: as §1
# Kdn(a2-3)Gal(b1-4)GlcNAc = molecular target: Kdn(a2-3)Gal(b1-4)GlcNAc
# Summary of the method: as §1
# [17] = molecular target: Neu5Ac(a2-3)Gal(b1-4)GlcNAc(b1-2)Man(a1-3)[GlcNAc(b1-2)Man(b1-4)GlcNAc(b1-2)Man(a1-6)]Man(b1-4)GlcNAc(b1-4)GlcNAc
# Summary of the method: as §1
# [18] = molecular target: Neu5Ac(a2-6)Gal(b1-4)GlcNAc(b1-3)Gal(b1-4)[Fuc(a1-3)]GlcNAc(b1-3)Gal(b1-4)[Fuc(a1-3)]GlcNAc
# Summary of the method: as §1
# [19] = molecular target: Neu5Ac(a2-8)Neu5Ac(a2-3)[GalNAc(b1-4)]Gal(b1-4)Glc
# Summary of the method: as §1
binder,measurement,setting,value
Mnn9-2N3 (Aspergillus fumigatus) (protein) MAVARRMRRTNPITLLLAAILAIGFFIFVLSPSTTSASPVKAGSASSSSTSQQRREDNAAENPLSPPTKPFFKSQPVRHDGQQAPPPVVQYNLNQLSSTSTSAANGERILILTPMARFVPEYWDNVVKLTYPHELISIGFIIPKNKEGNAALAALEAAIAKTQSGPIDKRFASISILRQDFEPPLQSQDEKERHKISNQKARRESMSRARNSLLFTTLGPATAWVLWLDADIVETPPTLIQDLTAHDHPVLVPNCYQRYYNSEKKKMDVRPYDYNSWIDSSTAQSMAAEMGPDEILLEGYAEMPTYRTLMAHLADTANPNPKKVIELDGVGGTALMVKAEVHRDGAMFPAFPFYHLVETEGFAKMAKRLGYSVYGLPDYFVSRNFFFFFFFFFFG,glycan array binding signal (z-score),Kdn(a2-3)Gal(b1-3)GalNAc,-2.43
same,glycan array binding signal (z-score),[1],-0.789
same,glycan array binding signal (z-score),[2],2.97
same,glycan array binding signal (z-score),[3],-0.456
same,glycan array binding signal (z-score),[4],-1.34
same,glycan array binding signal (z-score),[5],-0.217
same,glycan array binding signal (z-score),[6],0.123
same,glycan array binding signal (z-score),[7],-2.19
same,glycan array binding signal (z-score),[8],-1.47
same,glycan array binding signal (z-score),[9],0.808
same,glycan array binding signal (z-score),Neu5Ac(a2-6)GalNAc,2.59
same,glycan array binding signal (z-score),[10],2.12
same,glycan array binding signal (z-score),Neu5Gc(a2-3)Gal(b1-4)Glc,-0.055
CBM32-1 (Clostridium perfringens) (protein) MGSSHHHHHHSSGLVPRGSHMASGVEITEGVTVTAKGNTEGNTADLAIDGDLSTYWESSNDYKWIEVDLGGIYELSKIEIFNKDEAVYKYNIYASEDGENFNKIAYKNNDNVSDSNGNVHTIDNVRAGKIRIDVVQNSNSDRVNIAEINVFG,glycan array binding signal (z-score),[11],-0.205
same,glycan array binding signal (z-score),[12],0.059
same,glycan array binding signal (z-score),[13],0.331
same,glycan array binding signal (z-score),[14],-0.283
same,glycan array binding signal (z-score),Gal(b1-3)GlcNAc,-0.333
same,glycan array binding signal (z-score),[15],0.889
same,glycan array binding signal (z-score),Gal3S(b1-4)Glc6S,3.21
same,glycan array binding signal (z-score),Gal3S6S(b1-4)GlcNAc6S,5.08
same,glycan array binding signal (z-score),Gal6S(b1-4)Glc,0.513
same,glycan array binding signal (z-score),Gal6S(b1-4)Glc6S,4.39
same,glycan array binding signal (z-score),GalNAc(a1-3)GalNAc,-0.173
same,glycan array binding signal (z-score),Glc(a1-6)Glc(a1-6)Glc,-0.279
same,glycan array binding signal (z-score),[16],5.14
same,glycan array binding signal (z-score),Kdn(a2-3)Gal(b1-4)GlcNAc,-0.439
same,glycan array binding signal (z-score),[17],3.77
same,glycan array binding signal (z-score),[18],0.193
same,glycan array binding signal (z-score),[19],-0.358

# Reference: the supplement of paper PMC8728848
